Screens as filed in PubChem.
An excerpt weighted towards active compounds, which were near 19% of everything screened.
HT1080 IDH1KD tx: qHTS for induction of synthetic lethality in tumor cells producing 2HG: qHTS for the HT-1080-IDH1KD cell line; HT-1080 IDH1 knockdown viability, ATP luminescence, 48 h; Potency, µM (doses to about 46.1 µM), inactives show at the top dose activity, negative = toxicity, usual class: cytotoxic; 360,000 compounds, 2% hits;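 further: 0% = DMSO wells and -100% = cell-free medium wells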
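Luminescent ATP read-out (CellTiter-Glo, 10 min at room temperature) after 48 h compound exposure at 37 °C gave viability of IDH1-knockdown HT-1080 cells. Activity was normalised to DMSO and cell-free wells, then fitted as concentration-response curves.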
KB-V1 MDR tox: qHTS assay for MDR1-selective chemotherapeutics: Primary screen using the drug-selected MDR subline cells KB-V1 | KB-V1 MDR cells viability, CellTiter-Glo, 72 h | Potency, µM (doses to about 46.1 µM), most hits filed as cytotoxic | 400,000 compounds, 3.4% hits | AID 1347076, 2019; further: nearly all actives have a fitted effect of over 60% in size
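Potencies derive from concentration-effect curves fitted to normalized luminescence (CellTiter-Glo) of KB-V1 cells treated for 72 h at 37 degrees C in phenol-red-free DMEM containing 10% FBS.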
KB-3-1 cytotox: qHTS assay for MDR1-selective chemotherapeutics: Primary screen using the parental adenocarcinoma cell KB-3-1; 400,000 compounds, 1.4% hits; Potency, µM (series often up to 46.1 µM), usual class: cytotoxic; AID 1347075, 2019; KB-3-1 viability, CellTiter-Glo ATP luminescence, 72 h; further: nearly all actives have a fitted effect of over 60% in size
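Viability of parental KB-3-1 cells, measured by CellTiter-Glo luminescence, followed a 72 h incubation at 37 °C with pinned compounds in phenol-red-free DMEM containing 10% FBS.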
DT40 TDP1 no CPT: qHTS for Inhibitors of human tyrosyl-DNA phosphodiesterase 1 (TDP1): qHTS in cells in absence of CPT | DT40 Tdp1-/- hTDP1 cells, no CPT, ATP luminescence, 48 h | 420,000 compounds, 15% hits | Potency, µM (doses to about 46.2 µM), for the others: top-dose activity change, negative = growth inhibition, most hits filed as inhibitors; further: nearly all actives have a fitted effect of over 55% in size
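Cells were dispensed at 400 per well, compounds added by pin tool, plates incubated ≥48 hr at 37 °C, then CellTiter-Glo added for 30 min at room temperature before luminescence reading. Line: DT40 Tdp1-/- complemented with hTDP1; camptothecin omitted.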
HT1080-NT tox: qHTS for induction of synthetic lethality in tumor cells producing 2HG: qHTS for the HT-1080-NT fibrosarcoma cell line; HT-1080-NT fibrosarcoma viability, CellTiter-Glo ATP luminescence, 48 h; Potency, µM (titrated, usually from 46.1 µM), without a hit: at the top dose activity, negative = less viability, hits mostly cytotoxic; 360,000 compounds, 1.6% hits; AID 686970, 2013;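 further: NT is the 2HG producing partner of a matched IDH1 knockdown line; 0% = DMSO-treated cells and -100% = media-only wells without cells; nearly all actives have a fitted effect of over 55% in size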
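Viability by CellTiter-Glo luminescence after 48 h compound exposure at 37C of HT-1080-NT cells (750/well, RPMI, 5% FBS). % activity scaled between DMSO wells and medium-only wells, then curve-fitted and categorized by curve class.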
DT40 TDP1 CPT: qHTS for Inhibitors of human tyrosyl-DNA phosphodiesterase 1 (TDP1): qHTS in cells in presence of CPT. chicken DT40 Tdp1-/-;hTDP1 cells + 20 nM CPT, ATP luminescence, 48 h. Potency, µM (highest dose often 46.2 µM), without a hit: at the top dose activity change, negative = growth inhibition, most hits filed as inhibitors. 420,000 compounds, 12% hits. AID 686979, 2013; further: nearly all actives have a fitted effect of over 55% in size
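Chicken DT40 Tdp1-/- cells complemented with human TDP1, 400 cells/well, exposed to compounds plus 20 nM camptothecin for at least 48 h at 37 C; viability read as ATP content by CellTiter-Glo luminescence.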
Active calls of the source: *; i = inactive; ? = inconclusive; / = no result shown; [ ] = dose if it differs, or a comment. The call rests on the fitted dose curve; in most records, active means well fitted curve in the direction sought with a large enough effect; inconclusive means small, poorly fitted or top-dose-only effect, or another doubt; inactive means no such curve, though single readings can be large; an effect the other way counts as inactive or inconclusive. Unless noted, on the % scale 0 is the no-effect control and ±100 the full control effect; potency means the concentration at half of the fitted maximal effect.

SMILES | HT1080 IDH1KD tx | KB-V1 MDR tox | KB-3-1 cytotox | DT40 TDP1 no CPT | HT1080-NT tox | DT40 TDP1 CPT
CN1C(=O)/C(=C2\SC(=S)N(CCCCCC(=O)O)C2=O)c2ccccc21 | 6% | i | i | -26% | 8% | ?
C[C@H](NC(=O)OC(C)(C)C)c1nnc(SCC(=O)Nc2cccc(Cl)c2)o1 | 19% | i | i | 17% | ? | -25%
CN1C(=O)C(C)(C)c2cc(S(=O)(=O)NCCc3ccc(Cl)cc3)ccc21 | 6% | i | i | -13% | -2% | 5%
O=S(=O)(c1cccc(F)c1)N1CCC(Oc2ccc(-n3cnnn3)cc2)CC1 | / | / | / | 15µM* | / | 16µM*
COc1ccc([C@H]2C[C@H](n3cc(C4CC4)nn3)[C@@H](O)CN2C(=O)C2CCCCC2)cc1 | 11% | ? | ? | 3% | 17% | -6%
CCc1cc2c(=O)n(Cc3ccco3)c(SCC(=O)N3CCCc4ccccc43)nc2s1 | -21% | i | i | ? | -17% | 26µM*
CCOc1ccccc1C(=O)NCC(=O)N(C)Cc1cccnc1 | 2% | i | i | ? | 13% | -8%
COc1cc(C(Nc2ccccn2)c2ccc3ccc(C)nc3c2O)cc(OC)c1O (stereo unspecified) | 15µM* | 16µM* | ? | 3.3µM* | -29% | 3.7µM*
COc1ccccc1Nc1nc(NCC(C)C)nc(N)c1[N+](=O)[O-] | 2% | i | i | 26µM* | -3% | ?
COc1ccc(C=C2CCc3ccccc3C2=O)cc1 | ? | i | i | ? | ? | ?
Cc1nnc(N2CCC(C(=O)NCCc3ccccc3)CC2)c2nn(-c3ccccc3)c(C)c12 | / | i | i | 26µM* | / | ?
O=C(Nc1cccc(Cl)c1)c1csc([C@@H]2O[C@H](CO)[C@H](O)[C@H](O)[C@H]2O)n1 | 10% | i | i | 5% | -1% | 0%
O=C(CCNS(=O)(=O)c1ccc(Br)cc1)N1CCN(c2ccccc2O)CC1 | -12% | i | i | ? | 4% | ?
O=C1C(=O)C(c2cc(O)c(O)c(O)c2)Oc2cc(O)cc(O)c21 (stereo unspecified) | / | i | ? | ? | / | ?
CCOC(=O)C1CCN(CC(=O)Nc2c(C(=O)OC)[nH]c3ccc(Cl)cc23)CC1 | ? | ? | i | 10µM* | -14% | 23µM*
COc1cc(NC(C)C(=O)N2CC(C)OC(C)C2)cc(OC)c1 (stereo unspecified) | 8%[9.24 µM] | i | i | -5% | 14% | -25%
c1ccc(-c2ccc(OCCCNC3CCCC3)cc2)cc1 | 18µM* | i | ? | ? | 15µM* | 15µM*
Cc1ccc(-n2cc(CNCCN3CCOC3=O)c(-c3ccc(F)cc3)n2)cc1 | -23% | ? | i | ? | -20% | 23µM*
COC(=O)Nc1ccc(S(=O)(=O)N2CCC(Cc3ccccc3)CC2)cc1 | -24% | i | i | 21µM* | -7% | ?
